Only some compounds are listed: those with a hit (about 10% of all), similar ones and a draw of the others.
RORg inh: blocks mouse ROR gamma transcriptional activity | P51450 | Potency, µM (top dose mostly 53.6 µM), hits mostly inhibitors | 5.4% of 310,000 active | Drosophila S2 Gal4-RORgamma UAS-luciferase reporter, 20 h; further: nearly all actives have a fitted effect of over 60% in size
Target sequence (P51450 whole entry, looked up, the tested form may be a part): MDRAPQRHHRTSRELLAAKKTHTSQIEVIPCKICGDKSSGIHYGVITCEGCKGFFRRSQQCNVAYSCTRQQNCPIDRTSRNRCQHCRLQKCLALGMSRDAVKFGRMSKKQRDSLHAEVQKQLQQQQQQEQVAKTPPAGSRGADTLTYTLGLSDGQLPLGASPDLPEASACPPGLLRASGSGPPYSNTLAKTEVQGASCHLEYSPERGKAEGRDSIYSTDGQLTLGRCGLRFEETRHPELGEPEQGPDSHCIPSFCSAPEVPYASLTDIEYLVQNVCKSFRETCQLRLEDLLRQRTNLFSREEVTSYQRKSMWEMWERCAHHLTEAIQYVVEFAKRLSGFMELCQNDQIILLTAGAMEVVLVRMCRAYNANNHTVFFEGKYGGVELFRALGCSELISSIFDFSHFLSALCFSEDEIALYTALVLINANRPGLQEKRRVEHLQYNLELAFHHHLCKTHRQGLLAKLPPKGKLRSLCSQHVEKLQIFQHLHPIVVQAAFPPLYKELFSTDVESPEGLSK
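Drosophila S2 cells stably expressing Gal4-DBD/mouse RORγ fusion under metallothionein promoter plus UAS-luciferase; compound 1 h, then 700 uM CuSO4 induction for 20 h at ambient temperature; inhibition read as reduced luminescence.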
ELG1 repair inh: blocks ELG1-dependent DNA repair in HEK293T cells; HEK293T ELG1-luciferase reporter, luminescence, 16 h; DNA damage induced by 5-fluorouridine; Potency, µM (series often up to 46.1 µM), actives largely listed as inhibitors; 2.3% of 330,000 active; further: nearly all actives have a fitted effect of over 55% in size
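5-Fluorouridine DNA damage + compound/DMSO, 2,000 cells/well, 16 h, 37 °C/5% CO2. ONE-Glo, 30 min RT, luminescence. Readout = decrease in reporter signal.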
SW480 rerep: DNA re-replication induction in SW480 cells. SW480 DNA re-replication, Hoechst DNA content imaging, 48 h. Potency, µM (top dose mostly 46.1 µM), most hits filed as activators. 1.8% of 340,000 active; further: nearly all actives have a fitted effect of over 55% in size
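Cells (250 per well) received 23 nL compound or DMSO by pin tool and were kept 48 hr at 37 C, 5% CO2. Nuclei were then stained with Hoechst for 40 min and scanned for DNA content.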
MCF10A rereplic: induces DNA re-replication in MCF 10a normal breast cells; AID 624296; MCF 10A DNA re-replication, Hoechst nuclear intensity, 48 h; 2.9% of 350,000 active; Potency, µM (series often up to 46.1 µM), most hits filed as activators; further: nearly all actives have a fitted effect of over 50% in size
Gal4-VP16 FLuc: counter-screen for ROR gamma inhibitors: Gal4-VP16 reporter | AID 2546 | Drosophila S2 Gal4-VP16 UAS-luciferase, luminescence, 20 h | 3.5% of 310,000 active | Potency, µM (highest dose often 53.6 µM), most hits filed as inhibitors;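 further: Gal4-VP16 expression switched on by copper sulfate through the metallothionein promoter; nearly all actives have a fitted effect of over 50% in size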
Each line names hits and unclear results; the compound was inactive in the other large screens. The call rests on the fitted dose curve; in most records, active means well fitted curve in the direction sought with a large enough effect; inconclusive means small, poorly fitted or top-dose-only effect, or another doubt; inactive means no such curve, though single readings can be large; an effect the other way counts as inactive or inconclusive.

C[C@@H]1CCC[C@H](C)N1Cc1nc(Cc2ccccc2Cl)no1	none
O=c1c(CCc2ccccc2)nc2cnc(N3CCOCC3)nc2n1Cc1ccc(F)cc1	none (no result: ELG1 repair inh, SW480 rerep, MCF10A rereplic)
CC1CCN(C(=S)Nc2ccc(SC(F)F)cc2)CC1	RORg inh 7.9µM, ELG1 repair inh inconclusive, Gal4-VP16 FLuc 11µM
COc1ccc(-n2nnnc2S(=O)(=O)CC(=O)N2CCCCC2)cc1	RORg inh 2.82µM, MCF10A rereplic 7.31µM, Gal4-VP16 FLuc 4.47µM
Cc1nc2ccccc2nc1N1CCCC1	ELG1 repair inh inconclusive
Cc1ccsc1/C=N/NC(=O)c1cccs1	RORg inh 10µM, ELG1 repair inh inconclusive, Gal4-VP16 FLuc 13µM
CCOC(=O)C(C)N1C(=O)S/C(=C\c2ccc(-c3ccccc3C(=O)O)o2)C1=O (stereo unspecified)	SW480 rerep inconclusive
CCOC(=O)C1CCN(C(=O)c2sc3nc(C)nc(N4CCC(C)CC4)c3c2C)CC1	RORg inh inconclusive, ELG1 repair inh 23.1µM, Gal4-VP16 FLuc inconclusive
O=[N+]([O-])c1ccc(/C=N/n2cn[nH]c2=S)cc1	RORg inh 13µM, Gal4-VP16 FLuc inconclusive
COc1ccc(CCNc2nc(-c3ccc(O)cc3)cs2)cc1OC	RORg inh inconclusive, ELG1 repair inh 23µM, MCF10A rereplic inconclusive, Gal4-VP16 FLuc inconclusive
Cc1ccc(S(=O)(=O)Nc2ccc(C(OC(=O)c3ccccc3[N+](=O)[O-])(C(F)(F)F)C(F)(F)F)cc2)cc1	ELG1 repair inh inconclusive, SW480 rerep inconclusive, MCF10A rereplic inconclusive
CC(C)CNS(=O)(=O)c1ccc(CCC(=O)N2CCN(c3ccc(F)cc3)CC2)cc1	RORg inh inconclusive, ELG1 repair inh 12µM
Cc1ccc(C(=O)NC(=S)Nc2cccc(-c3nc4ccccc4s3)c2)cc1	ELG1 repair inh inconclusive
O=C(c1ccco1)N1CCC[C@@]2(CCN(c3ccncc3)C2)C1	none (no result: ELG1 repair inh, SW480 rerep, MCF10A rereplic)
Cc1cc(C)c(C)c(C(=O)C(=O)c2ccccc2)c1	none (no result: RORg inh, ELG1 repair inh, Gal4-VP16 FLuc)
O=C(NCC1CCCO1)Nc1cccc(Cl)c1 (stereo unspecified)	ELG1 repair inh inconclusive
COCCCNC(=S)N1CCCN(c2nc3cc(C)ccc3cc2C#N)CC1	ELG1 repair inh 20.6µM, SW480 rerep inconclusive, MCF10A rereplic inconclusive
S=C(Nc1ccc(Cl)c(Cl)c1)N1CCN(c2ccccn2)CC1	none
COc1ccc(Cl)cc1-c1n[nH]c(=S)n1Cc1ccccc1	RORg inh 5.01µM, Gal4-VP16 FLuc 5.01µM
COc1ccc(C(=O)/C=C/c2ccc(C)cc2)c(OC(=O)c2ccc([N+](=O)[O-])cc2)c1	ELG1 repair inh inconclusive, MCF10A rereplic inconclusive
Cc1c(C(=O)OC/C(O)=C(\C#N)c2nc3ccccc3[nH]2)oc2ccccc12	RORg inh inconclusive, SW480 rerep inconclusive, MCF10A rereplic 15µM, Gal4-VP16 FLuc inconclusive
O=[N+]([O-])/C=C\c1ccc(N2CCOCC2)cc1	SW480 rerep 15µM (no result: RORg inh, ELG1 repair inh, Gal4-VP16 FLuc)
CCN(CC)C(=S)SCC(=O)Nc1nc(-c2ccccc2)c(-c2ccccc2)o1	RORg inh 4.5µM, Gal4-VP16 FLuc 8.9µM
O=C(NN=Cc1cc([N+](=O)[O-])ccc1O)c1cccc2ccccc12	SW480 rerep inconclusive (no result: RORg inh, ELG1 repair inh, Gal4-VP16 FLuc)
COc1ccc(-c2ccc(CCC(=O)O)o2)cc1	RORg inh inconclusive, ELG1 repair inh inconclusive, SW480 rerep inconclusive, MCF10A rereplic inconclusive
COc1ccc(NC(=O)CC2CCCC2)cc1S(=O)(=O)N1CCCCC1	ELG1 repair inh inconclusive
O=C(NCc1cccnc1)C(=O)Nc1cc2c3c(c1)CC(=O)N3CCC2	none (no result: RORg inh, Gal4-VP16 FLuc)
O=[N+]([O-])c1cc([N+](=O)[O-])c(Oc2ccc(Cl)c3cccnc23)cc1NN1CCCCC1	RORg inh 6.3µM, Gal4-VP16 FLuc inconclusive
C=C(C)Cn1c(SCC(=O)N/N=C/c2c(O)ccc3ccccc23)nc2ccccc2c1=O	RORg inh 0.63µM, ELG1 repair inh inconclusive, SW480 rerep inconclusive, MCF10A rereplic inconclusive, Gal4-VP16 FLuc 2.5µM
COc1ccc(COc2ccccc2C(=O)Nc2ccccn2)cc1[N+](=O)[O-]	none
C/C(CC(=O)Nc1ccc(Cl)cc1Cl)=N\NC(N)=S	SW480 rerep inconclusive, MCF10A rereplic inconclusive
CCN(CCn1cccn1)C(=O)C1CCC(=O)N(CCN2CCOCC2)C1 (stereo unspecified)	none
O=c1[nH]c(CSc2nc3ccccc3[nH]2)nc2c1cnn2-c1ccccc1	RORg inh inconclusive, ELG1 repair inh 11.6µM, MCF10A rereplic inconclusive, Gal4-VP16 FLuc inconclusive
CC(C)(C)c1ccc(S(=O)(=O)N2CCC(O)(c3ccc(Cl)cc3)CC2)cc1	ELG1 repair inh inconclusive, MCF10A rereplic inconclusive, Gal4-VP16 FLuc inconclusive
O=C(c1ccc2c(c1)OCO2)N1CCC2(CC1)Oc1ccc(Cl)cc1C(=O)C21CC(c2ccc(Cl)cc2)=NO1 (stereo unspecified)	none (no result: SW480 rerep, MCF10A rereplic)
CNC(=O)c1c(C)noc1C	none
O=C(Nc1ccc2c(c1)C(=O)N(CC1CCCO1)C2=O)c1ccc(Cl)c(Cl)c1 (stereo unspecified)	RORg inh inconclusive, ELG1 repair inh 9.2µM, Gal4-VP16 FLuc inconclusive
CCCn1c(SCN2C(=O)c3ccccc3C2=O)nc2cc(Cl)ccc2c1=O	RORg inh 10µM, Gal4-VP16 FLuc inconclusive
CCc1c(C#N)c(SCc2c(C)noc2C)nc2c1C(=O)CC(C)(C)C2	RORg inh inconclusive, ELG1 repair inh inconclusive, MCF10A rereplic 9.2µM, Gal4-VP16 FLuc inconclusive
Cc1nnc(NC(=O)c2nc(S(=O)(=O)Cc3ccccc3)ncc2Cl)s1	RORg inh 7.9µM, ELG1 repair inh inconclusive, MCF10A rereplic inconclusive, Gal4-VP16 FLuc 13µM
COc1cc2ccccc2cc1C(=O)Nc1ccc(C)cn1	ELG1 repair inh inconclusive
CCC(=O)N(C1=C(NC)C(=O)c2ccccc2C1=O)C(C)C	RORg inh inconclusive, ELG1 repair inh inconclusive, SW480 rerep inconclusive, MCF10A rereplic 5.8µM
Cc1cccc(N2CCN(C(=O)c3c(C)nn(Cc4ccccc4Cl)c3C)CC2)c1C	ELG1 repair inh 21µM, SW480 rerep inconclusive, MCF10A rereplic 15µM
O=C1/C(=C\c2ccc3ccccc3c2)CCCc2ccccc21	ELG1 repair inh inconclusive, SW480 rerep inconclusive, MCF10A rereplic 5.8µM, Gal4-VP16 FLuc inconclusive
Cc1nnsc1Sc1ccccc1C(=O)O	none
COc1ccc(C(=O)N/N=C(\c2ccccc2)c2ccccn2)cc1	RORg inh 0.71µM, ELG1 repair inh inconclusive, SW480 rerep inconclusive, MCF10A rereplic inconclusive, Gal4-VP16 FLuc 0.5µM
CC(=O)C1=C(C)NC(SCC(=O)c2ccc(Cl)cc2Cl)=C(C#N)C1c1ccco1 (stereo unspecified)	RORg inh inconclusive, ELG1 repair inh inconclusive, Gal4-VP16 FLuc 4.5µM
COc1ccc(C(=O)CC(=O)C(=O)NCCc2cccc(C)c2)cc1	SW480 rerep inconclusive, MCF10A rereplic 18µM, Gal4-VP16 FLuc inconclusive
CC[C@@H](C)[C@@H](C(=O)N1CCN(C(=O)OC(C)(C)C)CC1)n1cc(CCCCNC(=O)OC(C)(C)C)nn1	RORg inh inconclusive, ELG1 repair inh 21µM, MCF10A rereplic inconclusive
COC(=O)C(C(=O)OC)C(c1ccccc1)C(C(=O)c1ccccc1)[N+](=O)[O-] (stereo unspecified)	none
COc1cc(C(=O)NC(=S)NNC(=O)[C@H]2C[C@@H]2c2ccccc2)cc(OC)c1OC	RORg inh 11.2µM, ELG1 repair inh inconclusive
CCCCc1ccc(NC(=S)N2CCN(C(=O)OCC)CC2)cc1	RORg inh 1.3µM, Gal4-VP16 FLuc inconclusive
COc1cc(/C=N/Nc2ccccc2[N+](=O)[O-])ccc1OC(=O)c1ccccc1F	ELG1 repair inh inconclusive

High-throughput results deposited in PubChem BioAssay by National Center for Advancing Translational Sciences (NCATS).
